# In PubChem BioAssay AID1345085 (National Center for Advancing Translational Sciences (NCATS), 2018):
# Results filed as inconclusive are left out. Activity calls are given as the source filed them. The call rests on the fitted dose curve; in most records, active means well fitted cell-killing curve with a large enough effect; inconclusive means small, poorly fitted or top-dose-only effect, or effect the other way; inactive means no such curve, though single readings can be large or run the other way.
# Test system: Es-2
# Assay: Confirmatory qHTS for gynecologic anti-cancer compounds from libraries of approved drugs and bioactive compounds; further: nearly all actives have a fitted effect of over 55% in size
# Details: gynecologic cancer cell panel viability, ATPlite luminescence, 48 h; series mostly up to 57.6 µM; activity change, negative = viability loss: at the top concentration
# Procedure, shortened: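 Viability is measured as ATP-dependent luciferase light using ATPlite, read 15 min after reagent addition at room temperature. Compounds, in DMSO, span 57.5 uM down to 0.977 nM over 11 threefold steps for 48 h.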
# On the % scale 0 is the no-effect control and ±100 the full control effect; potency means the concentration at half of the fitted maximal effect.
Structure (SMILES),Potency,"activity change, negative = viability loss"
CCc1c2c(nc3ccc(OC(=O)N4CCC(N5CCCCC5)CC4)cc13)-c1cc3c(c(=O)n1C2)COC(=O)[C@]3(O)CC,12.2 µM (active),
CN1CCN(Cc2ccc(NC(=O)Nc3ccc(Oc4cc(NC(=O)C5CC5)ncn4)cc3)cc2C(F)(F)F)CC1,0.544 µM (active),
CCCCc1oc2ccccc2c1C(=O)c1cc(I)c(OCCN(CC)CC)c(I)c1,70.8 µM (active),
NS(=O)(=O)c1ccc(Nc2nc(OCC3CCCCC3)c3[nH]cnc3n2)cc1,,-17.6% (inactive)
O=C(/C=C/c1cccc(S(=O)(=O)Nc2ccccc2)c1)NO,2.98 µM (active),
CCCc1nn(C)c2c(=O)[nH]c(-c3cc(S(=O)(=O)N4CCN(C)CC4)ccc3OCC)nc12,,8% (inactive)
CS(=O)(=O)c1ccc(C(=O)Nc2ccc(Cl)c(-c3ccccn3)c2)c(Cl)c1,,5.55% (inactive)
O=C(O)c1ccc(Nc2ncc3c(n2)-c2ccc(Cl)cc2C(c2c(F)cccc2F)=NC3)cc1,,5.57% (inactive)
O=c1cc(CN2CCOCC2)occ1OCCCCCSc1ccnc2cc(C(F)(F)F)ccc12,,-3.9% (inactive)
CCCCN(CCCC)CC(O)c1cc(Cl)cc2c1-c1ccc(Cl)cc1/C2=C/c1ccc(Cl)cc1 (configuration not stated),,-28.3% (inactive)
O=C(NOCC1CC1)c1ccc(F)c(F)c1Nc1ccc(I)cc1Cl,1.53 µM (active),
CS(=O)(=O)c1ccc(-c2cnc(N)c(C(=O)Nc3ccccc3)n2)cc1,,-16.2% (inactive)
Cc1csc(NC(=O)c2sc3nc4c(c(C(F)(F)F)c3c2N)CCC4)n1,2.17 µM (active),
CN(C)C/C=C/C(=O)Nc1cc2c(Nc3ccc(F)c(Cl)c3)ncnc2cc1OC1CCOC1 (configuration not stated),15.3 µM (active),
CC(C)n1c(/C=C/[C@@H](O)C[C@@H](O)CC(=O)O)c(-c2ccc(F)cc2)c2ccccc21,5.44 µM (active),
Nc1ccn([C@@H]2O[C@H](CO)[C@@H](O)C2(F)F)c(=O)n1,0.0306 µM (active),
Cc1cc(Nc2nc(N[C@@H](C)c3ccc(F)cc3)c(C#N)cc2F)n[nH]1,21.7 µM (active),
COc1cc(Nc2c(C#N)cnc3cc(OCCCN4CCN(C)CC4)c(OC)cc23)c(Cl)cc1Cl,21.7 µM (active),
Cn1cc(-c2ccc3ncc(Cc4ccc5ncccc5c4)n3n2)cn1,,0.637% (inactive)

Structure (SMILES),Potency,"activity change, negative = viability loss"
C[C@]12CCC(=O)C=C1CC[C@@H]1[C@@H]2[C@@H](O)C[C@@]2(C)[C@H]1CC[C@]2(O)C(=O)CO,,-15.4% (inactive)
Cc1ccc(C(=O)N(CCCN)C(c2nc3cc(Cl)ccc3c(=O)n2Cc2ccccc2)C(C)C)cc1 (configuration not stated),3.85 µM (active),
Nc1ccccc1NC(=O)c1ccc(CNc2nccc(-c3cccnc3)n2)cc1,2.43 µM (active),
CCc1c2c(nc3ccc(O)cc13)-c1cc3c(c(=O)n1C2)COC(=O)[C@]3(O)CC,0.0385 µM (active),
NC1(c2ccc(-c3nc4ccn5c(=O)[nH]nc5c4cc3-c3ccccc3)cc2)CCC1,,-4.22% (inactive)
Cc1nc(N)ncc1-c1nc(N2CCOCC2)c2sc(C(C)(C)O)cc2n1,,-16.4% (inactive)
O=c1c2ccccc2nc2n1CCc1c-2[nH]c2ccccc12,,-0.16% (inactive)
Oc1cn2c(n1)Nc1ccc(Cl)c(Cl)c1C2,,-1.22% [at 19.5 µM] (inactive)
Nc1ccccc1NC(=O)c1ccc(CNC(=O)OCc2cccnc2)cc1,7.69 µM (active),
CCC1C(=O)N(C)c2cnc(Nc3ccc(C(=O)NC4CCC(N5CCN(CC6CC6)CC5)CC4)cc3OC)nc2N1C(C)C (configuration not stated),1.22 µM (active),
COc1ccc2c(c1)c(CC(=O)O)c(C)n2C(=O)c1ccc(Cl)cc1,,-5.45% (inactive)
Cc1nc(Nc2ncc(C(=O)Nc3c(C)cccc3Cl)s2)cc(N2CCN(CCO)CC2)n1,13.7 µM (active),
Cc1ccccc1C(OCCN(C)C)c1ccccc1 (configuration not stated),,6.47% (inactive)
NCCOc1cc(C(=O)Nc2cc(OCCN)c3ccccc3n2)nc(C(=O)Nc2cc(OCCN)c3ccccc3n2)c1,,4.63% (inactive)
COc1cc(-c2nn(C3CCC(N4CCN(C(C)=O)CC4)CC3)c3ncnc(N)c23)ccc1NC(=O)c1cc2ccccc2n1C (configuration not stated),30.6 µM (active),
CNCc1ccc(-c2[nH]c3cc(F)cc4c3c2CCNC4=O)cc1,,-16.9% (inactive)
CC1=C(CO)C(=O)O[C@@H]([C@@H](C)[C@H]2CC[C@H]3[C@@H]4C[C@H]5O[C@]56[C@@H](O)C=CC(=O)[C@]6(C)[C@H]4CC[C@]23C)C1,2.66 µM (active),
Cc1ccc(NC(=O)c2ccc(CN3CCN(C)CC3)cc2)cc1Nc1nccc(-c2cccnc2)n1,,4.97% (inactive)
